Pf Dd2 inh – qHTS Primary assay for Inhibitors of Plasmodium falciparum Dd2 growth in vitro. P. falciparum Dd2 growth, SYBR Green, 72 h. Potency, µM (top dose mostly 28.9 µM), usual class: inhibitors. 120,000 compounds, 4.3% hits. AID 1347417, 2020; active = well fitted inhibition curve with a large enough effect; also: nearly all actives have a fitted effect of over 65% in size
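Readout: SYBR Green fluorescence, 485 nm excitation, 535 nm emission, after ~16 h lysis at 37C. Before that, Dd2-infected red cells (2.5% hematocrit) grew 72 h with compound, 29 uM top final concentration.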
Of the large screens only hits and unclear results are named; the others gave an inactive call. Only a selection was taken, and hits are over-represented in it overall.

COc1ccccc1CN1CCC2(CC1)Cc1ccccc1CNC2=O	none
Cc1ccc(S(=O)(=O)N2CCCC3(CCC(=O)N(C4CC4)C3)C2)cc1C (configuration not stated)	none
O=C1NCCCCCCN(S(=O)(=O)c2cccc(F)c2)[C@H]2CCCC[C@@H]12	none
COc1cc(C2c3c(-c4ccccc4O)n[nH]c3C(=O)N2Cc2ccncc2)ccc1O (configuration not stated)	none
CCNC(=O)NC[C@H]1O[C@H](Cc2cc(C(C)(C)C)on2)CC[C@@H]1O	none
Cc1cccc(C(=O)N2C[C@@H](F)C[C@H]2C(=O)N2CCc3ccccc3C2)c1	none
O=C(Cn1nc2c(cc1=O)CCCC2)NCCc1ccc(O)cc1	none
CCc1ccc(-n2nc(C)c3c(C(=O)N4CCN(c5cccc(Cl)c5)CC4)cc(C)nc32)cc1	Pf Dd2 inh 11µM
Oc1ccc(-c2nc(-c3ccccc3)c(-c3ccc(Br)cc3)[nH]2)cc1	Pf Dd2 inh 6.3µM
CC(C)c1nc2c(c(-c3ccc(O)cc3)n1)CN(CC1CCCCC1)CC2	Pf Dd2 inh 3.55µM
Cc1nc2c(c(-c3ccc(O)cc3)n1)CN(Cc1ccc(F)cc1)CC2	none
O=C(O)c1cccc(C2CCCN(C(=O)CCCn3ccnc3)C2)c1 (configuration not stated)	none
O=C(Nc1cccc(Cl)c1Cl)c1ccc2c(c1)N(Cc1cccc(Cl)c1)C(=O)c1ccccc1S2(=O)=O	Pf Dd2 inh 5.6µM
Cc1nc2c(c(-c3ccc(O)cc3)n1)CN(Cc1cccnc1)CCC2	none
O=C(O)Cn1nc(N2CCN(c3ccc(F)cc3)CC2)ccc1=O	none
CCN(CC)Cc1nc(C2(O)CCN(C)CC2)cs1	none
Cc1n[nH]c(C)c1C(N)C(=O)NCCc1cccc(C(F)(F)F)c1 (configuration not stated)	none
CCOc1ccccc1N(C)C(=O)C1CCCN(c2ncnc3c2nc2n3CCCCC2)C1 (configuration not stated)	none
COCCN1C(=O)CS(=O)(=O)C12CCN(C(=O)c1cc(OC)cc(OC)c1)CC2	none
CC1CCc2nc(NC(=O)COc3ccc(C(C)(C)C)cc3)sc2C1 (configuration not stated)	none
Cc1ccccc1Cn1c(=O)n(CC2CCC(C(=O)N3CCC(C)CC3)CC2)c(=O)c2sccc21 (configuration not stated)	Pf Dd2 inh 11µM
CC1=C[C@@H](CN2CCC(O)CC2)[C@H](C(C)C)C[C@H]1Cc1nnc(C(C)(C)C)o1	Pf Dd2 inh 10µM
O=C(CSCc1ccc(F)cc1)N1CCN(c2ccccc2F)CC1	none
CC(O)c1cc2n(n1)CCN(C(=O)CN1CCCN(C)CC1)C2 (configuration not stated)	none
COc1ccc(CNC(=O)N2CCCCCNC(=O)[C@@H]3CCCC[C@@H]32)cc1	none
O=C(Nc1cccc(F)c1)N1CCc2c(nc3cc(-c4ccccc4Cl)[nH]n3c2=O)C1	none
CCCCOc1ccc(CNC(=O)c2ccc(-c3nc(CN4CCc5ccccc54)c(C)o3)cc2)cc1	none
Cc1nn(C)cc1CN(C)C(=O)Cn1nc2n(c1=O)CCC(N)CC2 (configuration not stated)	none
CCN1CCC(N(Cc2ccc3c(c2)OCO3)C(=O)Nc2cc(Cl)ccc2C(=O)OC)CC1	Pf Dd2 inh 3.5µM
O=C(c1nc(-c2ccccc2)c2ccccn12)N1CCN(c2ncccn2)CC1	none
CCn1cc(CN2CCc3ccccc3C2)ccc1=O	none
COc1ccc(/C=C/C(=O)Nc2sc3c(c2C(N)=O)CCCC3)cc1	none
COc1ccc(-n2ncc(C(=O)Nc3ccc(C)cc3Cl)c2C2CCN(C(=O)OC(C)(C)C)CC2)cc1	none
O=C(c1ccccc1)N1CC[C@H](c2nc3ccc(F)cc3[nH]2)C1	none
CCOC(=O)Cn1c(-c2cccs2)cc2cc(Cl)ccc21	none
COC(=O)N1CCC2(CC1)Cc1ccccc1NC2=O	none
COc1ccc(Nc2ncncc2-c2nc(-c3ccccc3)no2)cc1OC	none
Cn1ccnc1C(=O)N1CCC(Oc2cccc(F)c2)C1 (configuration not stated)	Pf Dd2 inh 7.94µM
COc1ccc2c(c1)CCc1sc(NC(=O)c3cccc(Br)c3)nc1-2	none
COc1ccc(C)cc1NC(=O)C[C@H]1NC(=O)c2ccccc2NC1=O	none
CC(C)N1C[C@H](O)C[C@H]1c1nnc2n1CCN(C(=O)CC1CCCCC1)C2	none
O=c1c2c(CO)c(-c3ccccc3)nn2ccn1Cc1cc(F)ccc1F	none
COc1cccc(C(=O)N2C(C(=O)N3CCC(C(N)=O)CC3)COC23CCC(C)CC3)c1 (configuration not stated)	none
CCc1ccc(NC(=O)COc2cccc(-c3nnc4n3CCCC4)c2)cc1	Pf Dd2 inh 5.01µM
COCCN1C(=O)c2ccccc2C(C(=O)NC2CCCCCC2)C12CCCC2 (configuration not stated)	none
CCC(=O)N1CCN(c2nc3c(s2)CC(C(=O)Nc2cccc(C)c2C)CC3)CC1 (configuration not stated)	Pf Dd2 inh 4µM
COCc1nc(C2CCCN(C(=O)c3ccoc3)C2)no1 (configuration not stated)	none
Cc1ccc(-c2ccc3nnc(CNC(=O)C4CCCC4)n3n2)cc1C	none
c1cncc(-c2nc3ccncc3[nH]2)c1	none
Cc1ccc(-c2nc(CNC(=O)[C@@H]3CCC[C@H](N)C3)[nH]c2-c2ccccn2)cc1	Pf Dd2 inh 10µM
COc1ccc(F)c(CN2CCCN3CCC[C@H]3C2)c1Cl	Pf Dd2 inh 13µM
Cc1cccc(NC(=O)CSc2nc(-c3ccccc3Cl)nc3c2Cc2c(CO)cnc(C)c2O3)c1C	none
CCN(CCCNC(=O)c1cc2c(=O)n(CC)c3ccccc3c2s1)c1ccccc1	none
c1ccc(-c2cnc3n[nH]c(-c4ccc5c(c4)OCO5)c3n2)cc1	none
CCc1cccc(NC(=O)N2CC(C(=O)N(C)C)C3(CCOCC3)C2)c1 (configuration not stated)	none
COc1ccc(-c2nc3c(c(SCc4cc(C)ccc4C)n2)Cc2c(CO)cnc(C)c2O3)cc1	none
COc1ccc(-c2c3c(=O)n(C)c(=O)n(C)c3c3c(-c4cccc(C)c4)nc4ccccc4n23)cc1	none
CCOc1ccc(C2c3c(oc4cc(C)c(C)cc4c3=O)C(=O)N2c2ccccn2)cc1 (configuration not stated)	none
Cc1nc(-c2c3n(c(=O)n(CC(=O)Nc4cc(Cl)ccc4C)c2=O)CCCCC3)no1	none
COCCCNC(=O)c1c(OCC2CC2)cc(=O)n2c1CCOCC2	none
CC(C)NC(=O)CCc1cc2n(n1)CCN(C(=O)CN1CC(=O)NC1=O)C2	none
O=C(Nc1ccc(F)cc1)C1CCCN(c2ncnc3c2nc2n3CCCCC2)C1 (configuration not stated)	none
COC(=O)c1cccc(NC(=S)N[C@@H]2C=C[C@@H](c3c(C)nn(-c4ccccc4[N+](=O)[O-])c3C)C2)c1	none
COc1ccc(CNC(=O)C[C@@H]2C[C@@H](C(C)C)[C@H](CC#N)C=C2C)cc1	none
COc1ccc(-c2cn3c(n2)sc2cc(C(=O)Nc4ccc(C)c(Cl)c4)ccc23)cc1	Pf Dd2 inh 6.3µM
O=C1OC[C@@H]2CCN(Cc3ccccc3Cl)Cc3ccc(F)cc3N12	none
Cc1onc(C(=O)NC2CCc3nn(C)c(=O)n3CC2)c1COc1ccccc1 (configuration not stated)	none
O=C1[C@H]2CN(Cc3ccc(Cl)cc3)C[C@H]2C(=O)N1Cc1ccc2c(c1)OCO2	none
